ELG1 repair inh = ELG1-dependent DNA repair inhibition; HEK293T ELG1-luciferase reporter, luminescence, 16 h; DNA damage induced by 5-fluorouridine; Potency, µM (series often up to 46.1 µM), for inactives: at the highest dose activity change, negative = inhibition, most hits filed as inhibitors; hit rate 2.3% among 330,000; also: % is scaled to controls: 0 for no effect and ±100 for the full control effect; nearly all actives have a fitted effect of over 55% in size
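5-Fluorouridine DNA damage + compound/DMSO, 2,000 cells/well, 16 h, 37 °C/5% CO2. ONE-Glo, 30 min RT, luminescence. Readout = decrease in reporter signal.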
FLuc counter = inhibits or activates purified firefly luciferase, miR-21 counter-screen | P08659 | purified FLuc, Km substrates, luminescence inhibition | Potency, µM (series often up to 57.5 µM), for inactives: top-dose activity change, negative = inhibition, usual class: inhibitors | hit rate 6.9% among 360,000;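 also: plate controls were vehicle for no effect and reference inhibitor for full effect; nearly all actives have a fitted effect of over 55% in size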
Target sequence (P08659 whole entry, looked up): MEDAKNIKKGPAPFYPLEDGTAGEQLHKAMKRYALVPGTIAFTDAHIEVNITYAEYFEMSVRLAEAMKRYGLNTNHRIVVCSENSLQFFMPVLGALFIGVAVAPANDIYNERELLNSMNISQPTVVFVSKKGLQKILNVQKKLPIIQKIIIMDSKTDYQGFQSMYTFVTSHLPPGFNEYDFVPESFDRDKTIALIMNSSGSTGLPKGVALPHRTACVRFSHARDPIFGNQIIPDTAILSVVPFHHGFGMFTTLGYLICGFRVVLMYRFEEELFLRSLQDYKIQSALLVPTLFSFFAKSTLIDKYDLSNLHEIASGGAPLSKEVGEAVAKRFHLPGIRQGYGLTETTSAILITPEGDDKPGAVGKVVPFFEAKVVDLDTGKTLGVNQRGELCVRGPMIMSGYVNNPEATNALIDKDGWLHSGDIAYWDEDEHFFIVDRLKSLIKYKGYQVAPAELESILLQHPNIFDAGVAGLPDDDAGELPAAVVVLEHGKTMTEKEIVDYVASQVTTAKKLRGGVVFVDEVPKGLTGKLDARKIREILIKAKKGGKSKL
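Purified P. pyralis luciferase, 10 nM final, with Km-level 10 uM D-luciferin and 10 uM ATP in 50 mM Tris acetate pH 7.5, 10 mM Mg acetate, 0.01% Tween-20, 0.05% BSA; 6-point qHTS titration about 60 µM downward; luminescence read.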
NPC1 promoter act = NPC1 promoter activation; Huh7 NPC1 promoter luciferase reporter, 24 h; Potency, µM (top dose mostly 9.22 µM), inactives show at the highest dose activation, most hits filed as activators; hit rate 2.4% among 320,000; also: % of control where 0% means no effect; nearly all actives have a fitted effect of over 60% in size
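Cells: Huh7 expressing luciferase under the NPC1 promoter, 1500/well. Seeded 2 h, compound added, incubated 24 h at 37 °C. Luciferase reagent, 10 min ambient, then luminescence.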
Rab9 promoter act = activators of Rab9 promoter; Potency, µM (titrated, usually from 9.22 µM), without a hit: top-dose activation, negative = inhibition, actives largely listed as activators; hit rate 2.8% among 320,000; Huh7 Rab9 promoter-luciferase reporter, luminescence, 24 h; also: % of control where 0% means no effect; nearly all actives have a fitted effect of over 60% in size
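Huh7 cells stably carrying a Rab9 promoter-luciferase reporter, 1500 cells per well in OP-MEM I with 10% FBS, treated with compound 24 hours at 37C. Luciferase activity read by luminescence after 10 minutes with Amplite reagent.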
ELG1 genotox = inducers of genotoxicity in HEK293T ELG1-luciferase cells. HEK293T ELG1-luciferase reporter, luminescence, 16 h. Potency, µM (doses to about 46 µM), inactives show top-dose activity change, positive = activation, most hits filed as activators. hit rate 1.3% among 330,000. AID 504466; also: % of control where 0% means no effect; nearly all actives have a fitted effect of over 60% in size
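Screening used a luciferase reporter fused to human ELG1 in HEK293T cells. Luminescence was read on a CCD plate imager after 16 hr exposure and 30 min ONE-Glo incubation.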
SMN2 splice up = increases expression of the SMN2 splice variant; Potency, µM (highest dose often 46.1 µM), for the others: at the highest dose activity change, positive = activation, usual class: activators; hit rate 2.8% among 210,000; HEK293 SMN2-luciferase splicing reporter, luminescence, 30-36 h; also: % of control where 0% means no effect; nearly all actives have a fitted effect of over 55% in size
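qHTS luciferase splicing reporter: luminescence rises when SMN2 exon 7 is included in transfected HEK293 cells. Compound exposure lasted 30-36 h at 37C, with 4.5 mM final sodium butyrate as control, followed by a ONE-Glo read.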
* = called active by the depositor; ? = inconclusive; · = no result given; [ ] = dose if it differs, or a comment. Shown are actives, neighbours in structure and some others; about 9.2% of the full set was active somewhere. Calls follow the shape of the dose curve; as a rule, active = well fitted curve in the direction sought with a large enough effect; inconclusive = small, poorly fitted or top-dose-only effect, or another doubt; inactive = no such curve, though single readings can be large; an effect the other way counts as inactive or inconclusive. Potency is read from the fitted curve at half-maximal effect.

SMILES	ELG1 repair inh	FLuc counter	NPC1 promoter act	Rab9 promoter act	ELG1 genotox	SMN2 splice up
Cc1ccc(NC(=O)Nc2nc3c(s2)CCCCCC3)cc1C	·	-1%	·	·	·	·
C/C(=N\NC(=O)OC(C)(C)C)c1ccccc1Br	?	21µM*	?	?	?	12%
COc1ccc(/C=C2/CCc3ccccc3C2=O)cc1OC	?	3.4µM*	3%	-2%	?	-52%
O=C(CCS(=O)(=O)c1ccccc1)Nc1nc2cc3c(cc2s1)OCCO3	?	7.6µM*	18%	19%	?	·
CC(C)(C)N1C(=O)c2ccc(C(=O)O)cc2C1=O	-7%	4%	0%	0%	0%	-6%
CCOC(=O)CC(=O)CSc1nc(C)cc(C)c1C#N	12%	-16%	-3%	-11%	-12%	17%
O=C(NC1=NCCS1)c1cc(-c2cccc(Br)c2)nc2ccccc12	?	11µM*	2%	-1%	-4%	-38%
COc1ccc(CNC(=O)Nc2ccc(C)cc2C)cc1	?	-3%	5%	-2%	3%	13%
S=C(NCc1cccnc1)Nc1ccc(Oc2ccc(Cl)cc2)cc1	10µM*	-3%	2%	-2%	-11%	·
Cc1ccc(Cl)cc1N1CCN(C(=O)c2cc(S(=O)(=O)N3CCCCCC3)cn2C)CC1	·	1%	·	·	·	·
Oc1ccc(Br)cc1-c1nc2cnccn2c1NC1CCCC1	23µM*	5%	0%	-2%	-8%	?
N#CCSc1nc2ccccc2c2nc3ccccc3n12	21µM*	-8%	-2%	0%	-15%	0%
Cc1cc(C)n(C(C)CC(=O)NCc2ccccc2C)n1 (stereo not given)	·	0%	·	·	·	·
COc1cc(/C=C(\C#N)C(=O)Nc2ccccn2)ccc1O	?	11µM*	-3%	-2%	?	·
C/C(N)=C(/C#N)C(=O)COC(=O)c1oc2ccccc2c1COC(C)C	?	-3%	0%	0%	-6%	2%
O=C(NCCCSc1ccccc1)c1cc(Cl)ccc1O	3%	11µM*	-3%	-10%	?	·
Cc1cccc(N2CCN(C(=O)CNC(=O)c3cccc([N+](=O)[O-])c3)CC2)c1C	18µM*	-1%	-3%	-11%	-16%	·
O=C(Nc1cccc([N+](=O)[O-])c1)c1ccccc1	-14%	?	3%	14%	2%	·
C/C(=N\Nc1ccc(F)cc1F)c1ccc(N2CCOCC2)cc1	?	15µM*	?	?	?	?
O=C(NCc1ccccc1)C(=O)Nc1cccc(C(=O)O)c1	?	0.67µM*	0.089µM*	0.32µM*	-5%	·
Cc1cnc(NC(=O)c2ccc(OCC3CCCO3)cc2)s1 (stereo not given)	?	0.76µM*	0.5µM*	0.13µM*	?	2.2µM*
CCOc1ccc(N2CC(C(=O)Nc3c(C)n(C)n(-c4ccccc4)c3=O)CC2=O)cc1 (stereo not given)	-2%	-1%	-5%	-5%	-1%	-10%
O=C(O)c1ccc(/C=C2\COc3ccccc3C2=O)cc1	?	19µM*	-3%	-8%	-5%	·
CCOc1ccc(N2CC(C(=O)NCCc3ccccc3)CC2=O)cc1 (stereo not given)	-1%	1%	0%	-5%	-3%	·
O=C(O)Cn1cc(/C=C2/SC(=O)N(CC(=O)N3CCCCCC3)C2=O)c2ccccc21	6%	?	-2%	-2%	0%	·
SMILES	ELG1 repair inh	FLuc counter	NPC1 promoter act	Rab9 promoter act	ELG1 genotox	SMN2 splice up
COc1ccc(-c2cc(-c3ccc(Cl)cc3)n[nH]2)c(O)c1	?	6µM*	1.8µM*	2.5µM*	?	·
CCOc1cc(C=O)ccc1OCC(=O)N1CCCC1	12%	2%	-10%	-3%	0%	·
O=C(/C=C/c1ccc(N2CCCCC2)c([N+](=O)[O-])c1)c1ccc(O)cc1	?	4.8µM*	?	?	21µM*	-8%
COc1ccc(/C=C(\C#N)c2nc3ccccc3c(=O)[nH]2)cc1OC	·	-6%	·	·	·	-7%
CCn1c(CC(=O)Nc2ccccc2F)nnc1SCC(=O)Nc1nncs1	-5%	-2%	2%	-1%	-17%	·
CCc1c(C)nc2cc(-c3ccc(OC)c(OC)c3)nn2c1N1CCC(C)CC1	?	2%	-3%	-17%	4%	13%
O=c1c(-c2ccccc2)c[nH]n1-c1cccc([N+](=O)[O-])c1	?	15µM*	?	?	18%	·
O=C(Nc1ccc(Cl)c(Cl)c1)Nc1ccccn1	?	?	3.2µM*	4.5µM*	?	·
CCc1ccc(Nc2cc(C(=O)NCCCN3CCOCC3)c3ccccc3n2)cc1	-28%	19µM*	-1%	7%	-12%	-6%
COc1ccc(/C=C/C(=O)Nc2sc3c(c2C(N)=O)CCC(C)C3)cc1OC (stereo not given)	·	-9%	·	·	·	1%
Oc1ccc(NCc2ccc(OCc3ccccc3)cc2)cc1	?	27µM*	-13%	-5%	?	21%
Cc1cc(C)c2c(N)c(C(=O)Nc3nccs3)sc2n1	?	0.34µM*	?	1µM*	0.33µM*	?
O=C(NC1CCCC1)c1cc(S(=O)(=O)N2CCCC2)ccc1Cl	-24%	-1%	0%	6%	-4%	·
COc1cc(C(=O)Nc2nc3ccccc3[nH]2)cc(OC)c1OC	?	?	7%	-2%	-1%	15%
COc1cccc(CNC(=O)CCNS(=O)(=O)c2ccc3c(c2)CC(C)N3C(C)=O)c1 (stereo not given)	8.2µM*	0%	-1%	-3%	-1%[9.26 µM]	·
COc1cc(OC)c(C2Nc3c(C)cccc3-c3cc(C)nn32)cc1OC (stereo not given)	·	-4%	·	·	·	8%
O=C(NN1CCCCC1)c1cccc(COc2ccc(Cl)cc2)c1	?	4.8µM*	?	3.5µM*	?	14µM*
Cc1ccc2cccc(NC(=O)COc3ccccc3Cl)c2n1	·	-13%	·	·	·	8%
O=C(OCc1csc(-c2ccccc2)n1)C1=NN(c2ccccc2)C(=O)CC1	?	?	12%	14%	9%	·
O=C(Nc1ccc2c(c1)OCO2)Oc1ccccc1	·	11µM*	·	·	·	-7%
COC(=O)CCC(=O)c1ccc(OC)c(Cl)c1	?	-13%	-3%	2%	-2%	·

High-throughput results deposited in PubChem by National Center for Advancing Translational Sciences (NCATS).
